# Screening results as filed in PubChem BioAssay.
# LASV entry inh: Lassa virus entry inhibition | Lassa virus pseudotype entry inhibition, cell reporter | actives 1.2% (n = 300,000) | Potency, µM (series often up to 37.9 µM), hits mostly inhibitors | AID 540256; calls by dose curve; tested in HEK293 cells; note: nearly all actives have a fitted effect of over 50% in size
# FMDV inh: blocks foot and mouth disease virus. FMDV antiviral cell-based qHTS. Potency, µM (series often up to 57.9 µM), usual class: inhibitors. actives 1.2% (n = 410,000). AID 1159524; calls by dose curve; tested in HEK293T cells; note: read-out not given here; nearly all actives have a fitted effect of over 45% in size
# Shiga inhibitor: blocks Shiga toxin action in Vero cells. Vero cells, Shiga toxin protein synthesis inhibition reporter. inhibition, % at 38.7 µM. actives 9.2% (n = 290,000); in the data active = inhibition mostly above about 28%, no sharp cut-off; inactive = mostly below about 43%
# Cycloheximide cs: affects cycloheximide protein synthesis inhibition readout, counter-screen; AID 2314; max response, %; cell reporter, cycloheximide protein synthesis inhibition counterscreen; actives 12% (n = 300,000); in the data active = max response mostly above about 13%, no sharp cut-off; inactive = mostly below about 14%; note: read at 38.3 µM for the half of the compounds with a filed dose
# Marburg entry inh: inhibitors of Marburg virus binding or cell entry. Marburg virus pseudotyped entry inhibition, cell reporter. actives 1.8% (n = 300,000). Potency, µM (doses to about 37.8 µM), usual class: inhibitors. AID 540276; calls by dose curve; tested in HEK293 cells
# HCV inhibitor: blocks hepatitis C virus; Huh7.5.1 HCVcc-Cre infection, luciferase reporter, 44 h; Potency, µM (highest dose often 41.8 µM), most hits filed as inhibitors; actives 3.4% (n = 340,000); AID 651820; active = well fitted inhibition curve with a large enough effect; inconclusive = small, poorly fitted or top-dose-only effect, or another doubt; inactive = no such curve, though single readings can be large or run the other way
#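 Luciferase read-out (15 sec integration) after a 15 min room-temperature substrate step quantifies HCVcc-Cre infection. Cells, 1,000 per well, had compound added 4 h post-plating, then virus at ~0.5 moi, and were cultured 44 h.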
# Hits are given with their value; . = inactive; ? = inconclusive; / = no result given. Shown are actives, neighbours in structure and some others; about 13% of the full set was active somewhere.
SMILES,LASV entry inh,FMDV inh,Shiga inhibitor,Cycloheximide cs,Marburg entry inh,HCV inhibitor
COCCn1c(=O)[nH]c2cc(C(=O)OC)ccc2c1=O,.,.,.,.,.,.
CCNc1ccc(C(=O)Nc2ccc3nc(C)sc3c2)cc1[N+](=O)[O-],.,.,.,27.3,.,?
N=c1n(CCN2CCCCC2)c2ccccc2n1CC(O)c1ccc(Cl)c(Cl)c1 (centres undefined),?,/,.,.,5.8µM,13µM
O=C(NC1CCCC1)C(c1ccc(F)cc1)N(Cc1ccccc1Cl)C(=O)CCl (centres undefined),.,28µM,.,.,?,?
CN(C)CCNC(=O)c1ccc2c(c1)NC(=O)c1ccccc1S2,/,.,.,.,/,8.91µM
Cc1ccc(/C=N/NC(=O)c2csc3c2CCCC3)cc1,?,.,101,27,?,.
Cc1ccc(NC(=O)N2CCN(Cc3nc4ccc(C)cc4o3)CC2)cc1,.,.,/,/,/,/
O=C(/C=C/c1cccs1)NC1CCS(=O)(=O)C1 (centres undefined),.,.,.,.,.,.
COc1cc(CN2CCN(S(=O)(=O)c3ccc(F)cc3)CC2)cc(OC)c1OC,.,.,.,.,.,.
CCCNC(=O)c1nnsc1S(=O)(=O)c1ccc(Cl)cc1,2.82µM,31.6µM,.,27.0,?,6.31µM
Cc1nc2ccc(NC(=O)c3ccc([N+](=O)[O-])cc3)cc2[nH]1,?,.,.,14,.,.
COc1ccc(/C(C)=N/NC(=O)CNC(=O)c2ccncc2)c(OC)c1,?,.,.,.,.,.
CCOc1c(OC(C)=O)ccc(/C=C/c2ccc3cccc(OC)c3n2)c1[N+](=O)[O-],?,.,36.0,39.8,.,10µM
Oc1ccc(C=NN=C2c3ccccc3-c3ccccc32)c(O)c1,.,.,/,/,?,?
CCCCCCCN1C2=NCCCN2c2ccccc21,?,?,.,.,?,10µM
N#Cc1c(-c2ccc(F)cc2)noc1N,.,.,.,.,.,.
CSc1ccccc1OCc1cc(C(=O)N(C)Cc2c(C)n[nH]c2C)no1,.,.,.,14,.,.
CCCNC(=O)/C=C/c1ccc(C(C)C)cc1,18µM,.,64,47,?,.
COc1ccc(C(=O)N/C(=C\c2cc(OC)c(OC)cc2[N+](=O)[O-])C(=O)NCCO)cc1,.,.,.,.,.,.
CCN1CC2=C(OC(N)=C(C#N)C2c2cccs2)/C(=C\c2cccs2)C1 (centres undefined),.,/,.,.,?,14µM
Cc1cnc(NC(=O)CC2CCCC2)s1,?,.,105.0,48.8,.,.
COc1ccc(-c2c([C@H]3[C@H]4C=CC[C@@H](C)[C@@H]4C(=O)N3Cc3ccccc3)ccc3ccccc23)cc1,/,?,.,.,/,7.08µM
COc1cc(NC(=O)Cc2ccccc2)nc(OC)n1,/,.,.,.,/,.
CN(C)S(=O)(=O)c1cc(NC(=O)CNCCN2CCOCC2)ccc1Cl,/,.,.,.,/,.
CCOc1ccccc1-c1nnc2n1N=C(c1ccccc1OC)CS2,/,/,.,.,/,/
SMILES,LASV entry inh,FMDV inh,Shiga inhibitor,Cycloheximide cs,Marburg entry inh,HCV inhibitor
CCCOC(=O)c1ccc(NC(=O)CCOc2ccccc2)cc1,.,.,.,13,.,.
O=C(/C=C/c1cccs1)NC1CCCC1,.,.,48,.,.,.
Nc1nonc1-n1nnc(C(=O)N/N=C/c2ccco2)c1CSc1ccccc1,/,.,.,.,/,.
Cc1cc(NC(=O)C2CC2)ccc1NC(=O)c1cccs1,?,.,.,.,?,.
Cc1cc(-c2csc(Nc3ccccn3)n2)ccc1F,?,.,116,42,?,6.3µM
COc1cccc(-c2noc(N)c2C#N)c1,.,.,.,17.2,.,.
CCn1c(C)nc2cc(C(=O)NNC(=S)Nc3ccc(Cl)cc3)ccc21,/,.,.,22,/,.
Cc1ccc(C2CC(C(F)(F)F)n3ncc(C(N)=O)c3N2)cc1 (centres undefined),.,.,.,.,.,.
C/C(=N\NC(=O)c1c(Cl)cnn1C)c1cccnc1,/,.,56,39,/,.
CCOC(=O)c1ccc(NC(=O)CNC(=O)C2CCCCC2)cc1,.,/,.,.,.,.
O=C(Nc1ccc(-c2nc3ccccc3[nH]2)cc1)c1c(F)c(F)c(F)c(F)c1F,.,.,.,.,.,?
O=C(O)CN1C2=NCCCN2c2ccccc21,.,.,.,.,.,.
COc1ccc(OC)c(Nc2ncnc3c2cnn3-c2ccc(C)cc2)c1,?,.,/,/,/,/
Cc1ccc(-n2c(SCC(=O)NNC(=S)Nc3ccccc3)nc3ccccc3c2=O)cc1,.,.,.,.,8.9µM,.
CS(=O)(=O)N1CCc2cc(C(=O)Nc3ccc(Cl)cc3)ccc21,.,.,.,16.8,?,?
CSc1cccc(NC(=S)N(Cc2ccc(C)cc2)Cc2cccnc2)c1,.,.,.,.,?,.
COc1ccc(S(=O)(=O)N2CCOCC2)cc1NC(=O)CSc1ccccc1,.,.,.,.,.,/
CC(=O)C1=C(O)C(=CC=Cc2ccccc2)OC1=O,/,.,/,/,/,/
CCc1ccc(NC(=O)Cn2nc(C(=O)O)c3ccccc3c2=O)cc1,.,.,.,.,.,.
COc1ccc(CN2CCc3nnc(CNC(=O)c4cc(C)oc4C)n3CC2)c2ccccc12,/,.,/,/,/,/
O=C(NCc1ccco1)c1ccc(Cl)c(S(=O)(=O)N2CCc3ccccc32)c1,?,?,.,17,?,?
COC(=O)C(CCSC)NC(=O)c1c(C)oc2ncn(CC(C)C)c(=O)c12 (centres undefined),.,.,/,/,/,/
COc1cccc(-n2c(-c3ccco3)nc3c(cnn3-c3ccccc3C)c2=O)c1,?,14µM,/,/,?,/
CC(=O)Nc1cc2c3c(c1)CCN3C(=O)CC2,/,.,.,.,/,.
Cc1cc(-c2csc(N)n2)c(C)n1Cc1ccco1,.,.,.,36,?,?
SMILES,LASV entry inh,FMDV inh,Shiga inhibitor,Cycloheximide cs,Marburg entry inh,HCV inhibitor
CNc1nc2c3ccccc3n(C(C)=O)c2s1,.,.,.,.,.,?
CCOc1ccc2nc(N=NC3=C(O)CC(C)(C)CC3=O)sc2c1,/,.,.,.,/,.
COc1ccc(C(=O)C(C)Oc2cccc(NC(=O)c3cccc([N+](=O)[O-])c3)c2)cc1 (centres undefined),?,.,.,.,?,11µM
CCN1CCN(CCNC(=O)C2CCN(Cc3nc(-c4ccc(Cl)cc4)oc3C)CC2)CC1,/,/,.,.,.,/
COc1cc(C(=O)Nc2ccc3c(c2)ncn3C(C)(C)C)cc(OC)c1OC,/,.,.,.,/,13µM
COC(=O)C(C(=O)OC)C(CC(=O)c1ccc(C)cc1)c1cc(OC)c(OC)c(OC)c1 (centres undefined),/,.,.,.,/,.
Cc1ccc2oc(C(=O)NCC(c3ccco3)N3CCCC3)c(C)c2c1 (centres undefined),/,.,.,20,/,32µM
CC(=O)Cc1nsc(NC(=O)c2ccco2)n1,.,.,.,.,.,.
COC(=O)C1=C(c2cccc(OCc3ccccc3)c2)C[C@@H]2CC[C@H]1N2C(=O)NCCCOC(C)C,/,.,/,/,/,?
Cc1nc2cc3c(cc2c(C)c1C(=O)OC(C)C)OCO3,.,.,29.2,40.4,.,?
